The text below walks through data of PMC4336329 (PLoS ONE, 2015).

In all, about 310,000 compounds went through this assay and about 14,000 (4.5%) showed an effect of 50% or more. Effects have a minus sign here. This excerpt belongs to a sample that is enriched for strong results.
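Note: peak tail current of the secondary pulse compared with the same well before compound.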

The target in the assay is human ether-à-go-go-related gene (hERG) potassium channel (human, UniProt Q12809). Description: primary screen, population patch clamp on CHO cells stably expressing hERG; higher = less effect of the substance.
human ether-à-go-go-related gene (hERG) potassium channel, sequence (Q12809 whole entry, looked up): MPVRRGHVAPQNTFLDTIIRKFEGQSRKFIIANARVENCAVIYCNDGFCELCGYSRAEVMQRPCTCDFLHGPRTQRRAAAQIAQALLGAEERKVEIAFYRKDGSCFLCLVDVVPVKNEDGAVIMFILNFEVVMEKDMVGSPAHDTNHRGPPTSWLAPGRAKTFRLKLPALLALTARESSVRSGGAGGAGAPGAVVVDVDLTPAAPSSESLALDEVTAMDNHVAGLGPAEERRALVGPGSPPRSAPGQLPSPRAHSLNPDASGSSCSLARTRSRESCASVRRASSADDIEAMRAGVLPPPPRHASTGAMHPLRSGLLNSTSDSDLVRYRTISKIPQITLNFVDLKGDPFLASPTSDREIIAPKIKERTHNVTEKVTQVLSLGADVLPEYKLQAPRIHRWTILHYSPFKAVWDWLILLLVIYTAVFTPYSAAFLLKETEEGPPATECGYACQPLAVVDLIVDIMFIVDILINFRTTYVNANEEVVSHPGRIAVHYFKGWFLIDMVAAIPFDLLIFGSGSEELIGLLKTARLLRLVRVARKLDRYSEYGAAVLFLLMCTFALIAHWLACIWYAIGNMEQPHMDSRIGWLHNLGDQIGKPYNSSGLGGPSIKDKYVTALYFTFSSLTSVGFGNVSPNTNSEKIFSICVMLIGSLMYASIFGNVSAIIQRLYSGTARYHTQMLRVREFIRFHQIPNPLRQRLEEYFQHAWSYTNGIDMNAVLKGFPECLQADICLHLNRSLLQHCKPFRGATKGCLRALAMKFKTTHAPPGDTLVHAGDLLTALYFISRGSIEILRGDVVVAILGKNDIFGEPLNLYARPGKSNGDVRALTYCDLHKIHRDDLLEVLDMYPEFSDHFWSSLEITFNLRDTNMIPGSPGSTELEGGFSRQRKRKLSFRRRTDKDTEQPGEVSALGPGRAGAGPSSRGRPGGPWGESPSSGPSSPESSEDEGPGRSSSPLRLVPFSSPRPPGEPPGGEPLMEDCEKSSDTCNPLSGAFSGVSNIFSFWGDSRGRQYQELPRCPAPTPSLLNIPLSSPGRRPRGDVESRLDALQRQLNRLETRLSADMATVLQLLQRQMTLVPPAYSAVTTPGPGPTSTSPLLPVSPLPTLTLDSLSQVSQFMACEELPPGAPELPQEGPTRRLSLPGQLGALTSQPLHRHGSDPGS
Regarding `COc1ccc2[nH]cc(CCCN3C(=O)c4ccccc4C3=O)c2c1`, the “hERG current change (%, negative = inhibition) at 10uM” value came out at -4.87%.

For the compound `CC(C)(C)NC(=S)NNC(=O)c1ccncc1`, the “hERG current change (%, negative = inhibition) at 10uM” value is reported as 15.4%.

Turning to `O=[N+]([O-])c1ccc(NCc2ccccc2)c2nonc12`, the “hERG current change (%, negative = inhibition) at 10uM” value is on record as 19.7%.

Turning to `CCn1c(SCC(=O)Nc2ccc(F)cc2)nnc1C1CC1`, the “hERG current change (%, negative = inhibition) at 10uM” value was -0.652%.

In the case of `COc1cccc(CC2(CO)CCCN(Cc3ccc(OC)c(C)c3OC)C2)c1` (centres unmarked), the “hERG current change (%, negative = inhibition) at 10uM” value was -77.6%.

For `CN(C)S(=O)(=O)c1ccc(C(=O)Nc2cc(S(=O)(=O)Nc3ccccc3Cl)ccc2N2CCCCC2)cc1`, the “hERG current change (%, negative = inhibition) at 10uM” value is listed as 25.5%.

On to `O=C(CN1C(=O)/C(=C/c2ccccc2)SC1=S)Nc1ncc(Cc2ccccc2)s1`, for which the “hERG current change (%, negative = inhibition) at 10uM” value stood at 7.31%.

For the compound `COC1CCCN(C(=O)c2ccc(OC3CCN(S(=O)(=O)N(C)C)CC3)cc2)C1` (centres unmarked), the “hERG current change (%, negative = inhibition) at 10uM” value is recorded as 8.14%.

Take `CCCCN(C)C(=O)C1CCN(Cc2ccc(OCc3ccccc3)cc2)CC1.O=C(O)C(=O)O`: the “hERG current change (%, negative = inhibition) at 10uM” value is listed as -73.4%.

Take `CCCCCCCNC(=O)CN1N=C(c2ccc(C)cc2)CCC1=O`: the “hERG current change (%, negative = inhibition) at 10uM” value is given as -67.8%.

With `Cc1c(-c2ccncc2)oc2ccc(Br)cc2c1=O`, the “hERG current change (%, negative = inhibition) at 10uM” value is -41.2%.

In the case of `CCCc1nc2c(sc3nc4c(cc32)COC(C)(C)C4)c(=O)n1CCN(CC)CC`, the “hERG current change (%, negative = inhibition) at 10uM” value was -17.8%.

In the case of `O=C(COc1ccc2ccccc2c1)N1CCN(C(=O)c2cccs2)CC1`, the “hERG current change (%, negative = inhibition) at 10uM” value is reported as -50%.

For the compound `COc1ccc(Cl)cc1NC(=O)CN(C)C(=O)c1cn(-c2ccccc2)nc1-c1cccnc1`, the “hERG current change (%, negative = inhibition) at 10uM” value is -59.9%.

`Cc1ccc2nc(NC(=O)Cn3nc(C)c([N+](=O)[O-])c3C)sc2c1`: the “hERG current change (%, negative = inhibition) at 10uM” value was -23.5%.

Consider `COc1ccc(N(CC(=O)NC2CCCC2)C(=O)c2ccc(C)s2)cc1OC`, for which the “hERG current change (%, negative = inhibition) at 10uM” value is reported as 15.8%.

Turning to `COc1cc(C=O)ccc1OCC(=O)N1CCOCC1`, the “hERG current change (%, negative = inhibition) at 10uM” value was 2.65%.

Turning to `CN(C)S(=O)(=O)c1cc(NC(=O)CN2CCN(c3ccccc3F)CC2)ccc1Cl`, the “hERG current change (%, negative = inhibition) at 10uM” value amounted to 5.43%.

Regarding `CC(=O)Nc1ccc(S(=O)(=O)N[C@@H](C)C(=O)N2CCN(C/C=C/c3ccccc3)CC2)cc1`, the “hERG current change (%, negative = inhibition) at 10uM” value was determined as -31.8%.

As for `COc1ccc(C2c3ccc(O)cc3Oc3ncn4nc(-c5cccnc5)nc4c32)cc1OC` (centres unmarked), the “hERG current change (%, negative = inhibition) at 10uM” value was -56.9%.

Regarding `O=C(c1ccco1)N1CCN(C(=O)c2ccc(COc3ccc4c(c3)CCC4)o2)CC1`, the “hERG current change (%, negative = inhibition) at 10uM” value is -69%.

As to `CC(C)CN1CCC(CNC(=O)CCc2nnc(Cc3c[nH]c4ccccc34)o2)CC1`, the “hERG current change (%, negative = inhibition) at 10uM” value is recorded as -1.27%.

For `COc1cccc(CC(=O)Nc2ccc3nc(C)sc3c2)c1`, the “hERG current change (%, negative = inhibition) at 10uM” value is given as 8.73%.

As for `O=C(CNc1ccc(Br)cc1)NNC1=NCCC1`, the “hERG current change (%, negative = inhibition) at 10uM” value is given as 1.72%.

Regarding `Cn1cc(CN2CCCC(C(=O)c3ccc(-c4ccccc4)cc3)C2)cn1` (centres unmarked), the “hERG current change (%, negative = inhibition) at 10uM” value is given as -34.4%.

For `NNC(=O)CSc1nnc(-c2ccccc2)n1-c1ccccc1`, the “hERG current change (%, negative = inhibition) at 10uM” value was determined as 8.61%.

Take `CCn1c(-c2ccc([N+](=O)[O-])cc2)n[nH]c1=S`: the “hERG current change (%, negative = inhibition) at 10uM” value is 9.07%.

Take `CCOC(=O)C1(Cc2ccccc2)CCCN(Cc2cccc(C(C)=O)c2)C1` (centres unmarked): the “hERG current change (%, negative = inhibition) at 10uM” value is recorded as -2.24%.

Take `CCOc1ccc(OCCCCN2CCCC2)cc1.O=C(O)C(=O)O`: the “hERG current change (%, negative = inhibition) at 10uM” value is on record as -12.2%.

In the case of `O=C1CC(C(=O)N2CCN(c3ccc(F)cc3)CC2)CN1CCc1ccccc1` (centres unmarked), the “hERG current change (%, negative = inhibition) at 10uM” value is listed as -50.5%.

On to `CCOC(=O)N1CCC(N2C(=O)c3ccccc3C2Nc2ccc3c(C)cc(=O)oc3c2)CC1` (centres unmarked), for which the “hERG current change (%, negative = inhibition) at 10uM” value is reported as -63.8%.

Take `Cc1ccccc1OCCCN1CCCC1`: the “hERG current change (%, negative = inhibition) at 10uM” value was -14.4%.

As for `CCOc1ccccc1C(=O)NC1CCN(Cc2ccccc2)CC1`, the “hERG current change (%, negative = inhibition) at 10uM” value is listed as -46.6%.

For `COCc1cc(C)nc2sc(C(=O)Nc3ccc(OC)cc3)c(N)c12`, the “hERG current change (%, negative = inhibition) at 10uM” value is 12.5%.

Consider `CN(C)CCN(C(=O)c1ccc(S(=O)(=O)N(C)c2ccccc2)cc1)c1nc2cc3c(cc2s1)OCCO3.Cl`, for which the “hERG current change (%, negative = inhibition) at 10uM” value is listed as -1.95%.

For the compound `O=C(COc1ccc(S(=O)(=O)N2CCCCC2)cc1)N1CCOCC1`, the “hERG current change (%, negative = inhibition) at 10uM” value is listed as 3.54%.

For `COc1ccc(C(=O)CC(=O)C(=O)Nc2ccc(Cl)cc2)cc1`, the “hERG current change (%, negative = inhibition) at 10uM” value was 7.74%.

For the compound `Cc1cccc(C)c1NC(=O)CN(C)C(=O)c1cccc(NS(=O)(=O)c2ccccc2)c1`, the “hERG current change (%, negative = inhibition) at 10uM” value was found to be -4.78%.

Consider `Cc1ccc(N(C(=O)c2cccs2)C2C=CS(=O)(=O)C2)cc1` (centres unmarked), for which the “hERG current change (%, negative = inhibition) at 10uM” value came out at -24.4%.

Regarding `Br.NS(=O)(=O)c1ccc(Nc2nc(-c3ccccc3)cs2)cc1`, the “hERG current change (%, negative = inhibition) at 10uM” value was -26%.

For `COc1ccc(NC(C)(C)c2nnnn2-c2c(C)cccc2C)cc1`, the “hERG current change (%, negative = inhibition) at 10uM” value came to -4.2%.

On to `O=C(Nc1ccc(N2CCOCC2)c2nonc12)C1CCCC1`, for which the “hERG current change (%, negative = inhibition) at 10uM” value is 3.34%.

With `O=C(N/N=C/c1ccc(N2CCOCC2)cc1)c1ccc(NS(=O)(=O)c2cccs2)cc1`, the “hERG current change (%, negative = inhibition) at 10uM” value was 9.69%.

As for `COC(=O)N/N=C(\C)c1ccc(C)c([N+](=O)[O-])c1`, the “hERG current change (%, negative = inhibition) at 10uM” value was -0.21%.

For the compound `O=C(Nc1cc(Sc2ccccn2)cc([N+](=O)[O-])c1)c1ccc(Cl)cc1`, the “hERG current change (%, negative = inhibition) at 10uM” value is given as 11.6%.

Take `COc1ccc(Cl)cc1N1Cc2ccccc2C1`: the “hERG current change (%, negative = inhibition) at 10uM” value is listed as -3.46%.

In the case of `COc1cc(OC)c(-c2nc3cnccc3n2C)cc1OC`, the “hERG current change (%, negative = inhibition) at 10uM” value is given as 6.5%.

Regarding `FC(F)Oc1ccc(NC(=S)NCc2ccccc2)cc1`, the “hERG current change (%, negative = inhibition) at 10uM” value is given as -36.9%.

For `O=C(O)C(=O)O.c1ccc2c(OCCCN3CCCCCC3)cccc2c1`, the “hERG current change (%, negative = inhibition) at 10uM” value is -65.8%.

Take `COc1ccc(C2=NS(=O)(=O)N(C)C(C(=O)NC3CCCC3)=C2)cc1`: the “hERG current change (%, negative = inhibition) at 10uM” value worked out at 2.43%.

Regarding `CCOC(=O)c1ccc(NC(=O)CCc2nc(-c3cccc(C)c3)no2)cc1`, the “hERG current change (%, negative = inhibition) at 10uM” value is on record as 7.13%.

As for `Clc1ccc(Cc2ccccc2)nn1`, the “hERG current change (%, negative = inhibition) at 10uM” value is on record as 4.59%.

With `Cc1ccc(S(=O)(=O)N2CCC(Oc3ccc(-n4cnnn4)cc3)CC2)cc1`, the “hERG current change (%, negative = inhibition) at 10uM” value is recorded as 0.934%.
